The record followed here is article PMC5700166.

In this assay the target is T1, GST-Ap-NF-kB RHD (Exaiptasia pallida (Aiptasia), UniProt A0A913YAJ5 2-422).
T1 sequence: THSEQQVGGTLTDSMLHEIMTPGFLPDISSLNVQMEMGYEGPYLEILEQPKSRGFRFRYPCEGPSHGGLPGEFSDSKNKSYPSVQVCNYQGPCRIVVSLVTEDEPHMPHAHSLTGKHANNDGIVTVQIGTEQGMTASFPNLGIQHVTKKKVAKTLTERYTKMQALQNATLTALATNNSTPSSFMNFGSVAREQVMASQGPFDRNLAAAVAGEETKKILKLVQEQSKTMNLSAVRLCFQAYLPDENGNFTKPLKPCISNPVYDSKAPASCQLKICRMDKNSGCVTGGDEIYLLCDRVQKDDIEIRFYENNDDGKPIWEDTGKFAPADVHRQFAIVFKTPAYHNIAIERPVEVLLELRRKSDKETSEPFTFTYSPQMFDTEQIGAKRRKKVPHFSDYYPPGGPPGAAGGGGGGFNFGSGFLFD
In words: protein-binding microarray (PBM); PBM: ~300 nM protein, 6 mM HEPES pH 7.8, 80 mM KCl, 0.5 mM EDTA, 0.5 mM EGTA, 6% glycerol, 35 ng/ul poly-dIdC, 1% milk, 1 h, room temperature; Ap Aiptasia and Nv Nematostella (sea anemones) / Co Capsaspora / Aq Amphimedon (sponge) / Dm Drosophila / Hu human; RHD is the Rel homology domain; high values mean tight binding. The following applies: dsDNA, one strand shown.
The sequence “CCGATTAACATCAGGCAAATCCCTGATGTTAATCGGGTCTTGATTCGCTTGACGCTGCTG” yielded a binding signal of 1.95 z-score. With “CCGATTAACATCAGGAAAATACCTGATGTTAATCGGGTCTTGATTCGCTTGACGCTGCTG”, the binding signal is 1.22 z-score. In the case of “CCGATTAACATCAGGGACCTCCCTGATGTTAATCGGGTCTTGATTCGCTTGACGCTGCTG” it was 5.47 z-score; in that of “CCGATTAACATCAGGGAAGCCCATGATGTTAATCGGGTCTTGATTCGCTTGACGCTGCTG”, 1.18 z-score.

In turn, “CCGATTAACATCAAGAAATTACCTGATGTTAATCGGGTCTTGATTCGCTTGACGCTGCTG” gave a binding signal of 1.26 z-score. “CCGATTAACATCAGGAACGCCCCTGATGTTAATCGGGTCTTGATTCGCTTGACGCTGCTG” gave a binding signal of 3.09 z-score. In the case of “CCGATTAACATCAAGGGCATTCCTGATGTTAATCGGGTCTTGATTCGCTTGACGCTGCTG” it was 1.84 z-score. In the case of “CCGATTAACATCAGGAAATGCCCTGATGTTAATCGGGTCTTGATTCGCTTGACGCTGCTG” it was 1.98 z-score; in that of “CCGATTAACATCACGGAAGTCCCTGATGTTAATCGGGTCTTGATTCGCTTGACGCTGCTG”, 5.31 z-score; in that of “CCGATTAACATCAGGTAATCACCTGATGTTAATCGGGTCTTGATTCGCTTGACGCTGCTG”, 1.18 z-score. In the case of “CCGATTAACATCAGGACAGTCCCTGATGTTAATCGGGTCTTGATTCGCTTGACGCTGCTG” it was 4.92 z-score. In the case of “CCGATTAACATCAAGGAAAACCCTGATGTTAATCGGGTCTTGATTCGCTTGACGCTGCTG”, the binding signal stood at 2.67 z-score.

On to “CCGATTAACATCAGGGATTCCACTGATGTTAATCGGGTCTTGATTCGCTTGACGCTGCTG”, for which the binding signal worked out at 2.72 z-score.

For “CCGATTAACATCAGGGATTTACCTGATGTTAATCGGGTCTTGATTCGCTTGACGCTGCTG”, the binding signal was 4.76 z-score.
